Bioassay records as filed in PubChem BioAssay.
SMN2 splice enh = enhancers of SMN2 splice variant expression | HEK293 SMN2-luciferase splicing reporter, luminescence, 30-36 h | Potency, µM (titrated, usually from 46.1 µM), inactives show at the top dose activity change, positive = activation, actives largely listed as activators | 210,000 compounds, 2.8% hits; note: % of control where 0% means no effect; nearly all actives have a fitted effect of over 55% in size
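HEK293 cells carry an SMN2 minigene-luciferase reporter in which exon 7 inclusion puts luciferase in frame. Cells were seeded at 2000 cells/well, attached for 10-12 hours, then exposed to compounds for 30-36 hours at 37C before ONE-Glo luminescence.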
ELG1 genotoxic = induces genotoxicity in HEK293T cells with luciferase-tagged ELG1; HEK293T ELG1-luciferase reporter, luminescence, 16 h; Potency, µM (series often up to 46 µM), for inactives: top-dose activity change, positive = activation, most hits filed as activators; AID 504466; 330,000 compounds, 1.3% hits; note: % of control where 0% means no effect; nearly all actives have a fitted effect of over 60% in size
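HEK293T cells expressing luciferase-tagged ELG1 were exposed to compound or DMSO vehicle for 16 hr at 37 °C and 5% CO2. Luciferase activity was then measured with ONE-Glo after 30 min at room temperature.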
NPC1 promoter act = activators of NPC1 promoter. Huh7 NPC1 promoter luciferase reporter, 24 h. Potency, µM (highest dose often 9.22 µM), for inactives: top-dose activation, most hits filed as activators. 320,000 compounds, 2.4% hits; note: % of control where 0% means no effect; nearly all actives have a fitted effect of over 60% in size
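Luciferase expression driven by the NPC1 promoter was measured in stably transfected Huh7 cells after a 24 h compound incubation, using a luciferase reagent and a luminescence read.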
p53 reactivation = restores transcriptional activity of mutant p53; H1299 p53-A138V BP100-luciferase reporter, luminescence, 24 h; Potency, µM (doses to about 92.2 µM), for the others: at the highest dose activity change, positive = activation, usual class: activators; 320,000 compounds, 0.063% hits; note: % of control where 0% means no effect; nearly all actives have a fitted effect of over 45% in size
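p53-null H1299 cells stably carrying temperature-sensitive p53-A138V and a BP100-luciferase reporter were pinned with compounds (4-point, 1:5 series) and held 24 hrs at 37 deg C. Luminescence was read 10 min after detection reagent.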
FLuc counter = inhibits or activates purified firefly luciferase, miR-21 counter-screen. 360,000 compounds, 6.9% hits. Potency, µM (top dose mostly 57.5 µM), inactives show at the top dose activity change, negative = inhibition, most hits filed as inhibitors. purified FLuc, Km substrates, luminescence inhibition;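 note: plate controls were vehicle for no effect and reference inhibitor for full effect; nearly all actives have a fitted effect of over 55% in size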
Target sequence (P08659 whole entry, looked up): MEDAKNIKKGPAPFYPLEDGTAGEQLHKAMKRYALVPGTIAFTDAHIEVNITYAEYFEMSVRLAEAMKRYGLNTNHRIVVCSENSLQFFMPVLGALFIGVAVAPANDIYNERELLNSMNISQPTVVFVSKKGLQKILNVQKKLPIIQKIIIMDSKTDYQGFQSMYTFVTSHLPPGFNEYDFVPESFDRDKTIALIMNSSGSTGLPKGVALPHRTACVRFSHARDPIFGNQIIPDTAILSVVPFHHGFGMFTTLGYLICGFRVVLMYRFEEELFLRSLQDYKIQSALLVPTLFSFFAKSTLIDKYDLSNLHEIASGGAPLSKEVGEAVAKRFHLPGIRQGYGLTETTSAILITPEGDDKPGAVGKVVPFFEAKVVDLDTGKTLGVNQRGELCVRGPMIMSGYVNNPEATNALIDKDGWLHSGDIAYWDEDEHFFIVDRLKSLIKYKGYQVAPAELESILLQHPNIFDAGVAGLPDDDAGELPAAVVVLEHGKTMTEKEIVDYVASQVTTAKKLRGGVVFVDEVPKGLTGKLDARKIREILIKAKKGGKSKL
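Purified P. pyralis luciferase, 10 nM final, with Km-level 10 uM D-luciferin and 10 uM ATP in 50 mM Tris acetate pH 7.5, 10 mM Mg acetate, 0.01% Tween-20, 0.05% BSA; 6-point qHTS titration about 60 µM downward; luminescence read.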
Rab9 prom act = Rab9 promoter activation | Huh7 Rab9 promoter-luciferase reporter, luminescence, 24 h | Potency, µM (series often up to 9.22 µM), for the others: at the top dose activation, negative = inhibition, usual class: activators | 320,000 compounds, 2.8% hits | AID 485297; note: % of control where 0% means no effect; nearly all actives have a fitted effect of over 60% in size
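Stable Rab9-luc Huh7, 1500 cells/well, 2 h settle; cmpd in DMSO, 24 h, 37 °C/5% CO2; luciferase reagent 10 min RT; luminescence.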
An asterisk follows results filed as active; [ ] = another dose, or the depositor's remark. Shown are actives, neighbours in structure and some others; about 7.3% of the full set was active somewhere. Calls come from the whole dose curve; as a rule, active = well fitted curve in the direction sought with a large enough effect; inconclusive = small, poorly fitted or top-dose-only effect, or another doubt; inactive = no such curve, though single readings can be large; an effect the other way counts as inactive or inconclusive. Potency is the fitted concentration of half-maximal effect.

Screening COc1ccc(/C=C/c2ccc3cccc(O)c3n2)c(OC)c1OC returned ELG1 genotoxic 23.1µM*, NPC1 promoter act 3.16µM*, p53 reactivation inconclusive, FLuc counter 4.78µM* and Rab9 prom act 2.51µM*.
For COc1cccc(Cn2c(C)c(CNCc3ccccc3Cl)c(C(=O)O)c2C)c1 the results were SMN2 splice enh 2.3% and FLuc counter 5.1%.
COc1cccc(Nc2nc(-c3cccc(N4C(=O)c5ccccc5C4=O)c3)cs2)c1 was read as SMN2 splice enh 20.9%, ELG1 genotoxic 7.7%, NPC1 promoter act 13.3%, p53 reactivation -2.9%, FLuc counter 2.39µM* and Rab9 prom act 6.8%.
CCOc1ccc(OCc2ccc(C(=O)N(CC)CC)cc2)cc1 was read as SMN2 splice enh 23.9%, ELG1 genotoxic 5.9%, NPC1 promoter act inconclusive, p53 reactivation -3.4%, FLuc counter 15.1µM* and Rab9 prom act inconclusive.
Screening O=[N+]([O-])c1cccc(CSc2nc3ccccc3[nH]2)c1 returned SMN2 splice enh -15.4%[1.84 µM], ELG1 genotoxic 7.0%, NPC1 promoter act 17.0%, p53 reactivation 29.1%, FLuc counter inconclusive and Rab9 prom act 26.9%.
Screening CCOc1ccc(NC(=O)CSc2nc3ccccc3nc2N2CC(C)OC(C)C2)cc1 (stereo not drawn) returned ELG1 genotoxic -0.3%, NPC1 promoter act -1.8%, p53 reactivation 6.3%, FLuc counter -1.2% and Rab9 prom act -10.0%.
Screening CC(C)CC1NC(=O)N(CC(=O)c2ccc3c(c2)OCCO3)C1=O (stereo not drawn) returned SMN2 splice enh 12.6µM*, ELG1 genotoxic inconclusive, NPC1 promoter act 2.82µM*, p53 reactivation 15.9%, FLuc counter 10.7µM* and Rab9 prom act 1.12µM*.
`C/C(=N\OC(=O)c1cccc(C(F)(F)F)c1)c1sc(-c2ccccc2)nc1C` gave SMN2 splice enh 25.1µM*, ELG1 genotoxic 2.8%, NPC1 promoter act 3.55µM*, p53 reactivation 2.6%, FLuc counter 5.2% and Rab9 prom act 3.98µM*.
For CCCCOc1ccc(C(=O)Nc2cccc(C)n2)cc1 the results were SMN2 splice enh inconclusive, ELG1 genotoxic 12.7%, NPC1 promoter act 3.55µM*, p53 reactivation inconclusive, FLuc counter 3.01µM* and Rab9 prom act inconclusive.
`CCC1=C2CC[C@H]3C(=O)N(CC(=O)OC)C(=O)[C@H]3[C@H]2[C@@]2(C)C(=O)N(Cc3ccccc3)C(=O)N2C1=O` gave SMN2 splice enh -6.6%.
For CCn1c(=O)n(CC)c2cc(N3CCCCC3)c(NC(=O)Nc3cc(C)cc(C)c3)cc21 the results were FLuc counter -1.7%.
`Nc1nc2ccccc2n1C(=O)c1ccc(F)cc1` gave ELG1 genotoxic 1.16µM*, NPC1 promoter act 0.501µM*, p53 reactivation -3.3%, FLuc counter 1.35µM* and Rab9 prom act 0.282µM*.
For Cc1c(C(=O)OCC2CCCCC2)[nH]c2c1C(=O)CC(c1ccccc1Cl)C2 (stereo not drawn) the results were SMN2 splice enh -8.7% and FLuc counter 4.2%.
COc1ccc(OCc2nc(-c3ccc(OC)c(OC)c3)no2)cc1 was read as SMN2 splice enh -14.3% and FLuc counter -15.7%.
For COc1cccc(-c2nn3c(-c4cccc(C)c4)nnc3s2)c1 the results were SMN2 splice enh 2.8%, ELG1 genotoxic 12.4%, NPC1 promoter act -8.6%, p53 reactivation 10.7%, FLuc counter 19µM* and Rab9 prom act 7.8%.
`COc1cccc(-c2sc3ccccc3c2-c2ccc(OCCN(C)C)cc2)c1` gave ELG1 genotoxic -10.4% and p53 reactivation -15.5%.
For Cc1cc(C(=O)OCC(=O)N2CC(C)OC(C)C2)c2ccccc2n1 (stereo not drawn) the results were ELG1 genotoxic -1.3%, NPC1 promoter act -3.9%, p53 reactivation 2.6%, FLuc counter 6.3% and Rab9 prom act 0.9%.
O=C(NCCOc1ccccc1)C(=O)c1c[nH]c2ccccc12 was read as ELG1 genotoxic 3.9%, NPC1 promoter act 11.8%, p53 reactivation 14.0%, FLuc counter 26.9µM* and Rab9 prom act 13.6%.
Screening O=C(O)c1ccc(N/N=C/c2cn(Cc3ccccc3F)c3ccccc23)cc1 returned ELG1 genotoxic inconclusive, NPC1 promoter act 24.2%, p53 reactivation inconclusive, FLuc counter 21.3µM* and Rab9 prom act inconclusive.
For O=C(CCCOc1ccc(Cl)cc1Cl)N1CCN(c2ccccn2)CC1 the results were SMN2 splice enh -3.4%, ELG1 genotoxic -4.1%, NPC1 promoter act -2.6%, p53 reactivation 5.4%, FLuc counter -17.0% and Rab9 prom act 8.3%.
Cc1cccc(NC(=O)/C(C#N)=C/c2ccc(F)cc2)n1 was read as ELG1 genotoxic -8.2%, NPC1 promoter act 1.5%, p53 reactivation -5.6%, FLuc counter 5.36µM* and Rab9 prom act 0.4%.
CCOc1ccc(CNC(=O)CCC(=O)N2CC(C)Sc3ccccc32)cc1 (stereo not drawn) was read as FLuc counter -8.2%.
`COC(=O)COc1ccc2cc(-c3ccccc3)c(=O)oc2c1` gave ELG1 genotoxic -1.4%[9.26 µM], NPC1 promoter act 0.0%, p53 reactivation 1.0%, FLuc counter 12µM* and Rab9 prom act -6.0%.
c1ccc2sc(N3CCN(Cc4ccc5c(c4)OCO5)CC3)nc2c1 was read as SMN2 splice enh -2.8%.
Screening CCOc1ccc(Cn2c(CNS(=O)(=O)c3ccc([N+](=O)[O-])cc3)nc3cccnc32)cc1 returned FLuc counter -0.4%.
N/C(=N\NC(=O)c1ccc(F)cc1)c1cc2ccccc2oc1=O was read as SMN2 splice enh 1.8%, ELG1 genotoxic 1.5%, NPC1 promoter act 4.9%, p53 reactivation 2.3%, FLuc counter -7.0% and Rab9 prom act -0.9%.
Screening CCOC(=O)c1cnn(-c2nc(-c3ccc(C)cc3)cs2)c1C(F)(F)F returned SMN2 splice enh 4.0%, ELG1 genotoxic 0.9%, NPC1 promoter act 1.9%, p53 reactivation 6.9%, FLuc counter -14.7% and Rab9 prom act -5.2%.
O=C(Nc1cnccn1)c1csc2ccccc12 was read as SMN2 splice enh inconclusive, ELG1 genotoxic inconclusive, NPC1 promoter act 25.2%, p53 reactivation inconclusive, FLuc counter 19µM* and Rab9 prom act inconclusive.
`CSc1nsc(/C=C/Nc2ccc(O)cc2C)c1C#N` gave SMN2 splice enh -3.9%, ELG1 genotoxic -1.6%, NPC1 promoter act -1.1%, p53 reactivation -2.8%, FLuc counter 12µM* and Rab9 prom act 5.2%.
Screening C/C1=C/CC(C)(C)/C=C/C/C(C)=C/CC1 returned SMN2 splice enh 1.4%.
